Laboratory results published in PubChem BioAssay.
Active and inactive are the calls of the source. Unless noted, how the calls were made is not given here.

Key:
[1] = A549 cell viability effects, profiling panel, calcein-AM fluorescence, 48 h, basal (AID 1162); settings: higher = more signal; further: test concentration not given here
[2] = adipocyte viability effects, profiling panel, cell-based, 3T3-L1 adipocytes, calcein-AM fluorescence, 48 h, basal (AID 1163); settings: 3T3-L1 adipocytes viability, higher = more signal; further: test concentration not given here
[3] = HepG2 cell viability effects, profiling panel, calcein-AM fluorescence, 48 h, basal (AID 1164); settings: higher = more signal; further: test concentration not given here
[4] = MM1S cell viability effects, profiling panel, calcein-AM fluorescence, 48 h, basal (AID 1165); settings: higher = more signal;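 further: viability of MM1S multiple myeloma cells under basal unstimulated conditions; test concentration not given here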
[5] = basal RPMI8226 viability, no added stimulus, profiling panel, cell-based, calcein-AM fluorescence, 48 h, PK04 Diversity Set (AID 1166); settings: RPMI8226 myeloma viability, higher = more signal;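 further: cells grown under basal conditions without added stimulus; test concentration not given here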
[6] = basal HepG2 mitochondrial membrane potential changes, profiling panel, cell-based, JC-1 fluorescence, 24 h, 100 nL compound (AID 1167); settings: higher = more signal; further: test concentration not given here
[7] = basal 3T3-L1 adipocyte mitochondrial potential changes, profiling panel, cell-based, JC-1 fluorescence, 3T3-L1 adipocytes, 24 h, 100 nL compound (AID 1168); settings: JC-1 mitochondrial fluorescence, higher = more signal, called active from +8 up or from −8 down; further: test concentration not given here
[8] = basal RPMI8226 mitochondrial membrane potential changes, profiling panel, cell-based, JC-1 fluorescence, 24 h, 100 nL compound (AID 1169); settings: RPMI8226 myeloma, JC-1 mitochondrial potential fluorescence, higher = more signal; further: test concentration not given here
[9] = basal MM1S mitochondrial membrane potential changes, profiling panel, cell-based, JC-1 fluorescence, 24 h, 100 nL compound (AID 1170); settings: higher = more signal; further: test concentration not given here
[10] = A549 lung cancer cell viability effects, profiling panel, resazurin fluorescence, 24 h, PK04 Diversity Set (AID 1171); settings: higher = more signal, called active from +8 up or from −8 down; further: test concentration not given here
[11] = HepG2 liver cancer cell viability effects, profiling panel, resazurin fluorescence, 24 h, PK04 Diversity Set (AID 1172); settings: higher = more signal; further: test concentration not given here
[12] = basal S. cerevisiae growth modulation, no modifier, primary screen, OD600, strain BY4716, 24 h, basal condition (AID 1173); settings: OD600, 24 h, higher = more signal, called active from +8 up or from −8 down
[13] = MM1S myeloma cell viability, profiling panel, resazurin fluorescence, basal, 24 h, PK04 Diversity Set (AID 1174); settings: higher = more signal, called active from +8 up or from −8 down;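 further: MM1S multiple myeloma cell line; test concentration not given here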
[14] = target: Dihydroorotate dehydrogenase (quinone), mitochondrial (Plasmodium falciparum (isolate 3D7)) (UniProt Q08210); experiment: PfDHODH enzyme inhibitors, primary screen, biochemical, C-terminal His tag, absorbance 600 nm (AID 1175); settings: DCIP absorbance 600 nm, higher = more signal, called active from +8 up or from −8 down;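 further: recombinant parasite enzyme with a five histidine tag at its C terminus; test concentration not given here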
[15] = P. aeruginosa biofilm formation inhibitors, primary screen, strain PAO1, LB-PBS medium, absorbance 600 nm (AID 1176); further: test concentration not given here; settings: P. aeruginosa PAO1 growth/biofilm, A600, 12 h; higher = more signal
[16] = S. cerevisiae RM11-1a growth modifiers, primary screen, strain RM11-1a, OD600, basal, 24 h (AID 1177); settings: OD600, 24 h, higher = more signal, called active from +8 up or from −8 down;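 further: cultures grown under basal conditions with no added stressor; test concentration not given here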
[17] = E. coli acrAB mutant growth effects, primary screen, E. coli filamentation inducers, strain DRC39, OD650, 24 h (AID 1178); settings: higher = more signal, called active from +8 up or from −8 down;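 further: growth measured as culture turbidity by optical density at 650 nm; test concentration not given here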
[18] = E. coli acrAB mutant growth effects, primary screen, E. coli filamentation inducers, strain DRC39, OD650, 48 h (AID 1179);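 further: screen aims at cell division blockers that make cells filament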; settings: E. coli DRC39 delta-acrAB growth, higher = more signal, called active from +8 up or from −8 down
[19] = RPMI8226 myeloma cell viability, profiling panel, resazurin fluorescence, basal, 24 h, PK04 Diversity Set (AID 1180); settings: higher = more signal;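 further: RPMI8826 multiple myeloma cell line at 5000 cells per well; test concentration not given here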
[20] = target: E3 ubiquitin-protein ligase XIAP (Homo sapiens) (UniProt P98170); experiment: XIAP binders, primary screen, biophysical, small-molecule microarray, fluorescence 635 nm (AID 1181); settings: small-molecule microarray binding, higher = more signal;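 further: score merges 667 nm emission and signal to noise over triplicate slides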
E3 ubiquitin-protein ligase XIAP (Homo sapiens), sequence (P98170 whole entry, looked up): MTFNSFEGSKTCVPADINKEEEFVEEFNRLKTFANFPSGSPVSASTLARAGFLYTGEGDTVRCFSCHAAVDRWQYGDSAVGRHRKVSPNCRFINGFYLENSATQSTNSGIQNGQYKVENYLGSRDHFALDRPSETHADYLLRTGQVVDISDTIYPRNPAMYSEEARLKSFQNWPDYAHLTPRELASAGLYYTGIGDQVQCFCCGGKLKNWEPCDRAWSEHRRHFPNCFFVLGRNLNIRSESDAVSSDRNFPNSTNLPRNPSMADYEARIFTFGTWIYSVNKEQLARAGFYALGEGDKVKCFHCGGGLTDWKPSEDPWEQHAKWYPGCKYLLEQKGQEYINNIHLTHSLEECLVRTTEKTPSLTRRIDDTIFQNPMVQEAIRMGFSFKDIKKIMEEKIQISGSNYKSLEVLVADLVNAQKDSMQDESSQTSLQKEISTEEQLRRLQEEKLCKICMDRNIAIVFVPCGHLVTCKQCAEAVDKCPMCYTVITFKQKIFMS

Dihydroorotate dehydrogenase (quinone), mitochondrial (Plasmodium falciparum (isolate 3D7)), sequence (Q08210 whole entry, looked up): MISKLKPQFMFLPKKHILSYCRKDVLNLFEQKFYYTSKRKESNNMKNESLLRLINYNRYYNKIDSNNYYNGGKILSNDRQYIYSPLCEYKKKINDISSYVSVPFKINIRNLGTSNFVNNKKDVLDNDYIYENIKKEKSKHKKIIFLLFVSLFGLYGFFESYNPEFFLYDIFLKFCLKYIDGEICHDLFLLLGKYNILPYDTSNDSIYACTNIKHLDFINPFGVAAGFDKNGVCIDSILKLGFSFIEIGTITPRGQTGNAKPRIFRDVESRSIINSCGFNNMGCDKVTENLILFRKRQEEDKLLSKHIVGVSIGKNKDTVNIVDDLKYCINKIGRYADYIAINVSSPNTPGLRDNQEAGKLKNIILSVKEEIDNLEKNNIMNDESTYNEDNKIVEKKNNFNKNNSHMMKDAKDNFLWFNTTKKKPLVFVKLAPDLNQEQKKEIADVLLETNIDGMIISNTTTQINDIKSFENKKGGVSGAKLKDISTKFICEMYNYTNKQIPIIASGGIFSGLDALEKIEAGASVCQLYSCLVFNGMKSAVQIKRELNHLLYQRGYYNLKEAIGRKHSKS

SMILES	z-score [1]	z-score [2]	z-score [3]	z-score [4]	z-score [5]	z-score [6]	z-score [7]	z-score [8]	z-score [9]	z-score [10]	z-score [11]	z-score [12]	z-score [13]	composite z-score [14]	z-score [15]	z-score [16]	z-score [17]	z-score [18]	z-score [19]	composite z-score [20]
O=C1C2C=CC(C(O)c3cc(C(F)(F)F)cc(C(F)(F)F)c3)N(Nc3ccc([N+](=O)[O-])cc3)C2C(=O)N1c1ccccc1 (stereo not given)	-1.61	0.294	-3.51	-2.62	-4.06	-0.982	-0.699 (inactive)	-1.03	-1.99	-0.0362 (inactive)	-0.566	0.55 (inactive)	-0.683 (inactive)	0.665 (inactive)	1.07 (inactive)	0.565 (inactive)	-2.26 (inactive)	-1.25 (inactive)	-2.18	0.29
COCCOC(=O)N1C(=O)[C@@]2(c3cc(C#CC4=CCCCC4)ccc31)[C@H](c1ccccc1OCCO)N1[C@H](c3ccccc3)[C@H](c3ccccc3)OC(=O)[C@H]1[C@@H]2C(=O)N1CCc2cc(OC)c(OC)cc2C1	0.697	0.186	1.34	0.235	-2.05	0.767	3.23 (inactive)	-1.06	-1.32	-0.926 (inactive)	-0.605	1.46 (inactive)	-0.347 (inactive)	-0.349 (inactive)	1.92 (inactive)	2.25 (inactive)	-0.398 (inactive)	0.425 (inactive)	-0.486	-0.11
COc1ccc(NN2C(C(O)c3ccccn3)C=CC3C(=O)N(C4CCCCC4)C(=O)C32)cc1 (stereo not given)	-0.834	0.23	1.44	-1.3	-3.2	-0.645	-0.089 (inactive)	0.201	-1.51	0.342 (inactive)	1.64	-0.774 (inactive)	0.583 (inactive)	1.25 (inactive)	0.574 (inactive)	0.219 (inactive)	-0.416 (inactive)	0.824 (inactive)	0.974	-0.308
COc1ccc([Si](C)(C)[C@H]2[C@H](CCO)O[C@@]3(C(=O)N(Cc4cccc(N5CCCCC5=O)c4)c4ccccc43)[C@@H]2C)cc1	-1.38	-0.865	-4.36	-2.73	-4.35	-1.59	0.0395 (inactive)	-1.1	-2.09	-2.95 (inactive)	-4.02	-0.732 (inactive)	-7.24 (inactive)	-2.94 (inactive)	0.969 (inactive)	4.44 (inactive)	1.83 (inactive)	1.26 (inactive)	-4.57	-0.031
C=CCOC(=O)[C@@H]1[C@H]2C(=O)O[C@H](c3ccccc3)[C@H](c3ccccc3)N2[C@H](c2ccc(OCCOC(=O)[C@H]3C[C@H]4C(=O)N[C@@H](CC(C)C)C(=O)N4[C@H]3c3ccc(O)cc3)cc2)[C@@]12C(=O)Nc1ccc(I)cc12	0.15	0.325	1.02	0.38	1.08	-0.227	3.06 (inactive)	-0.952	-0.838	-0.0756 (inactive)	0.206	1.26 (inactive)	0.219 (inactive)	0.106 (inactive)	2.44 (inactive)	1.6 (inactive)	0.869 (inactive)	1.2 (inactive)	0.597	0.0819
COc1ccc([Si](C)(C)[C@@H]2[C@@H](CCn3cc([C@H](O)c4ccccc4)nn3)O[C@]3(C(=O)N(Cc4ccc(N5CCOC5=O)cc4)c4ccccc43)[C@H]2C)cc1	-0.0046	0.417	0.215	-1.06	-1.3	1.67	0.00306 (inactive)	0.417	-0.657	0.595 (inactive)	0.977	0.146 (inactive)	-0.806 (inactive)	0.181 (inactive)	0.483 (inactive)	1.54 (inactive)	0.323 (inactive)	-0.0694 (inactive)	-0.12	0.049
COC(=O)C1(Cc2ccccc2)C=C2C(=C(c3ccccc3)C(=O)C2C)CN1 (stereo not given)	-0.874	0.24	-0.515	-0.451	-0.91	-0.832	-1.12 (inactive)	0.213	-0.291	-0.358 (inactive)	-1.33	0.369 (inactive)	-2.99 (inactive)	-1.03 (inactive)	1.04 (inactive)	0.109 (inactive)	-1.25 (inactive)	-0.628 (inactive)	-1.78	-0.217
COCCOC(=O)N1C(=O)[C@@]2(c3cc(C#Cc4ccc(OC)cc4)ccc31)[C@H](C(=O)N1CCCCCCC1)[C@H]1C(=O)O[C@H](c3ccccc3)[C@H](c3ccccc3)N1[C@@H]2c1ccc(O)cc1	-0.938	1.07	-0.618	-0.26	-0.943	-0.73	0.88 (inactive)	-0.0794	-0.559	0.545 (inactive)	0.808	-0.404 (inactive)	0.0013 (inactive)	-0.458 (inactive)	0.721 (inactive)	0.868 (inactive)	-0.919 (inactive)	-1.22 (inactive)	-0.206	-0.0501
CN1C(=O)C2C=CC(C(O)Cc3ccccc3)N(N(c3ccccc3)c3ccccc3)C2C1=O (stereo not given)	1.02	-1.5	1.35	-0.64	0.0338	1.37	-0.833 (inactive)	0.257	-0.871	-0.69 (inactive)	-0.567	-0.519 (inactive)	-1.62 (inactive)	-0.443 (inactive)	0.543 (inactive)	0.303 (inactive)	-0.804 (inactive)	-0.233 (inactive)	-0.855	0.0918
C[C@@H]1ON(c2ccc(C(=O)OC(C)(C)C)cc2)[C@H](c2ccc(Br)cc2)[C@H]1C(=O)N1C(=O)OC[C@H]1Cc1ccccc1	0.136	0.393	0.889	-0.486	-0.403	0.401	-0.728 (inactive)	-1.1	0.24	1.23 (inactive)	0.318	0.0743 (inactive)	0.652 (inactive)	0.315 (inactive)	0.224 (inactive)	0.538 (inactive)	0.488 (inactive)	0.46 (inactive)	1.23	-0.16
C=CCOC(=O)[C@H]1[C@@H]2C(=O)O[C@@H](c3ccccc3)[C@@H](c3ccccc3)N2[C@@H](c2ccc(OCCOC(=O)[C@H]3C[C@H]4C(=O)N[C@@H](Cc5ccccc5)C(=O)N4[C@H]3c3ccc(O)cc3)cc2)[C@]12C(=O)Nc1ccc(I)cc12	-0.7	0.664	1.16	0.0161	-0.321	0.408	-0.118 (inactive)	-0.59	-1.04	-0.0968 (inactive)	-0.16	1.82 (inactive)	-0.417 (inactive)	-1.16 (inactive)	4.1 (inactive)	1.66 (inactive)	-0.359 (inactive)	-0.293 (inactive)	0.194	0.0981
CN1C(=O)[C@@]2(CCS(=O)(=O)c3ccccc3)N=C(c3ccc(OCCCO)cc3)O[C@H]2c2ccccc21	0.524	1.1	-0.0319	-0.624	-0.517	0.214	0.426 (inactive)	-0.776	0.111	-0.254 (inactive)	0.316	0.369 (inactive)	0.718 (inactive)	0.0865 (inactive)	-0.469 (inactive)	0.64 (inactive)	0.606 (inactive)	0.946 (inactive)	-1.09	0.205
C=CC[C@@]12N=C(c3ccc(OCCCO)cc3)O[C@@H]1c1ccccc1N(CCS(=O)(=O)c1ccccc1)C2=O	0.4	0.962	1.05	-1.41	-1.02	0.381	2.23 (inactive)	-0.899	-1.22	-1.54 (inactive)	0.653	0.0618 (inactive)	-1.97 (inactive)	0.0628 (inactive)	-0.251 (inactive)	0.379 (inactive)	0.907 (inactive)	1.6 (inactive)	-1.07	0.0303
CCOC(=O)C[C@H]1[C@H](OC(=O)c2ccc(-c3ccccc3)cc2)[C@@H](NC(=O)c2ccc3ccccc3c2)c2cc(OCCCO)ccc2N1C(=O)c1ccc2ccccc2n1	0.245	0.543	-0.573	0.477	-1.06	1.33	1.26 (inactive)	0.729	0.164	0.094 (inactive)	-0.138	-0.158 (inactive)	0.175 (inactive)	-0.746 (inactive)	0.927 (inactive)	-0.736 (inactive)	-0.936 (inactive)	-0.808 (inactive)	-0.152	-0.394
CC=CC(O)C1C=CC2C(=O)N(C)C(=O)C2N1Nc1ccc([N+](=O)[O-])cc1[N+](=O)[O-] (stereo not given)	-0.481	-0.682	0.275	-1.73	-0.485	-0.744	-0.453 (inactive)	0.0263	-0.635	-0.574 (inactive)	-1.12	0.554 (inactive)	-0.831 (inactive)	0.295 (inactive)	0.599 (inactive)	0.658 (inactive)	-0.476 (inactive)	-0.618 (inactive)	-0.606	-0.247
COCCCNC(=O)[C@]1(Cc2ccccc2CN=[N+]=[N-])N=C(c2ccc(OCCCO)cc2)O[C@@H]1c1ccccc1	-1.36	0.503	-0.79	-2.62	-4.24	-0.194	0.48 (inactive)	-1.15	-1.11	0.28 (inactive)	1.27	-0.682 (inactive)	-1.48 (inactive)	0.633 (inactive)	-0.441 (inactive)	0.916 (inactive)	1.18 (inactive)	0.422 (inactive)	-3.11	0.216
CC(C)c1ccc(NN2C(C(O)c3ccco3)C=CC3C(=O)N(c4ccccc4)C(=O)C32)cc1 (stereo not given)	0.983	-1.49	0.842	-0.155	-0.166	-1.14	-0.473 (inactive)	0.473	-0.921	-0.635 (inactive)	-0.517	-2.51 (inactive)	-1.23 (inactive)	0.325 (inactive)	1.07 (inactive)	0.921 (inactive)	-0.609 (inactive)	0.245 (inactive)	-0.695	-0.0026
